Assay results as given in the supplement of paper PMC8728848.
The entries come from a sample that favours the strongest signals as a whole.

Tests used:
Assay in all cases: glycan array binding signal (z-score within array); higher = stronger binding
Details in all cases: glycan notation: IUPAC condensed, linker removed
[1] = molecular target: Fuc(a1-2)Gal(b1-3)[Fuc(a1-4)]GlcNAc
Procedure, shortened: (§1)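 Glycan array binding is given as a within-array Z-score, which can be read as non-binding when negative. The arrays, 3228 of them, came from the Consortium for Functional Glycomics database and were retained only where the protein sequence was available. Z-scores were averaged across arrays of the same protein sequence at different concentrations or buffers and across linkers.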

[2] = molecular target: Fuc(a1-2)Gal(b1-4)[Fuc(a1-3)]GlcNAc
Procedure, shortened: as §1

[3] = molecular target: Fuc(a1-2)Gal(b1-4)[Fuc(a1-3)]GlcNAc(b1-3)Gal(b1-4)[Fuc(a1-3)]GlcNAc(b1-3)Gal(b1-4)[Fuc(a1-3)]GlcNAc
Procedure, shortened: as §1

[4] = molecular target: Fuc(a1-2)Gal(b1-4)[Fuc(a1-3)]GlcNAc(b1-3)[Neu5Ac(a2-6)Gal(b1-4)GlcNAc(b1-6)]Gal(b1-4)Glc
Procedure, shortened: as §1

[5] = molecular target: Fuc(a1-2)[Gal(a1-3)]Gal(b1-3)GalNAc
Procedure, shortened: as §1

[6] = molecular target: Fuc(a1-3)[Gal(b1-4)]GlcNAc(b1-2)Man(a1-3)[Fuc(a1-3)[Gal(b1-4)]GlcNAc(b1-2)Man(a1-6)]Man(b1-4)GlcNAc(b1-4)GlcNAc
Procedure, shortened: as §1

[7] = molecular target: Gal(a1-3)Gal(b1-3)GlcNAc(b1-2)Man
Procedure, shortened: as §1

[8] = molecular target: Gal(a1-3)Gal(b1-3)[Fuc(a1-4)]GlcNAc(b1-2)Man(a1-3)[Gal(a1-3)Gal(b1-3)[Fuc(a1-4)]GlcNAc(b1-2)Man(a1-6)]Man(b1-4)GlcNAc(b1-4)GlcNAc
Procedure, shortened: as §1

[9] = molecular target: Gal(b1-3)Gal(b1-4)GlcNAc
Procedure, shortened: as §1

[10] = molecular target: Gal(b1-3)GalNAc(b1-4)Gal(b1-4)Glc
Procedure, shortened: as §1

[11] = molecular target: Gal(b1-3)GlcNAc(b1-2)Man
Procedure, shortened: as §1

[12] = molecular target: Gal(b1-3)[Neu5Ac(a2-6)]GlcNAc
Procedure, shortened: as §1

[13] = molecular target: Gal(b1-3)[Neu5Ac(a2-6)]GlcNAc(a1-4)Gal(b1-4)Glc
Procedure, shortened: as §1

[14] = molecular target: Gal(b1-4)GlcNAc(b1-2)[Gal(b1-4)GlcNAc(b1-6)]Man(a1-6)[GlcNAc(b1-4)][Gal(b1-4)GlcNAc(b1-2)Man(a1-3)]Man(b1-4)GlcNAc(b1-4)GlcNAc
Procedure, shortened: as §1

[15] = molecular target: Gal(b1-4)GlcNAc(b1-3)Gal(b1-4)GlcNAc(b1-2)[Gal(b1-4)GlcNAc(b1-3)Gal(b1-4)GlcNAc(b1-6)]Man(a1-6)[Gal(b1-4)GlcNAc(b1-3)Gal(b1-4)GlcNAc(b1-2)Man(a1-3)]Man(b1-4)GlcNAc(b1-4)GlcNAc
Procedure, shortened: as §1

[16] = molecular target: Gal(b1-4)GlcNAc(b1-3)[Gal(b1-4)GlcNAc(b1-6)]GalNAc
Procedure, shortened: as §1

[17] = molecular target: Gal(b1-4)GlcNAc(b1-6)[Gal(b1-3)]GlcNAc
Procedure, shortened: as §1

[18] = molecular target: Gal3S(b1-4)Glc
Procedure, shortened: as §1

[19] = molecular target: Gal3S(b1-4)GlcNAc
Procedure, shortened: as §1

[20] = molecular target: Gal6S(b1-3)GlcNAc
Procedure, shortened: as §1

[21] = molecular target: Gal6S(b1-4)Glc6S
Procedure, shortened: as §1

[22] = molecular target: Gal6S(b1-4)GlcNAc6S
Procedure, shortened: as §1

[23] = molecular target: GalNAc(b1-3)Gal(a1-4)Gal(b1-4)GlcNAc
Procedure, shortened: as §1

[24] = molecular target: GalNAc3S(b1-4)[Fuc(a1-3)]GlcNAc
Procedure, shortened: as §1

[25] = molecular target: Glc(b1-6)Glc
Procedure, shortened: as §1

[26] = molecular target: GlcNAc(a1-4)Gal(b1-4)GlcNAc(b1-3)Gal(b1-4)GlcNAc(b1-3)Gal(b1-4)GlcNAc
Procedure, shortened: as §1

[27] = molecular target: GlcNAc(b1-2)Gal(b1-3)GalNAc
Procedure, shortened: as §1

[28] = molecular target: GlcNAc(b1-2)Man(a1-3)[GlcNAc(b1-4)][GlcNAc(b1-2)Man(a1-6)]Man(b1-4)GlcNAc(b1-4)[Fuc(a1-6)]GlcNAc
Procedure, shortened: as §1

[29] = molecular target: GlcNAc(b1-3)Gal(b1-3)GalNAc
Procedure, shortened: as §1

[30] = molecular target: GlcNAc(b1-3)Gal(b1-4)GlcNAc(b1-2)[GlcNAc(b1-3)Gal(b1-4)GlcNAc(b1-6)]Man(a1-6)[GlcNAc(b1-3)Gal(b1-4)GlcNAc(b1-2)Man(a1-3)]Man(b1-4)GlcNAc(b1-4)GlcNAc
Procedure, shortened: as §1

[31] = molecular target: GlcNAc(b1-3)Gal(b1-4)GlcNAc(b1-6)[GlcNAc(b1-3)Gal(b1-3)]GalNAc
Procedure, shortened: as §1

[32] = molecular target: GlcNAc(b1-3)[GlcNAc(b1-4)][GlcNAc(b1-6)]GlcNAc
Procedure, shortened: as §1

[33] = molecular target: Kdn(a2-3)Gal(b1-4)GlcNAc
Procedure, shortened: as §1

[34] = molecular target: Man(a1-2)Man(a1-2)Man(a1-3)[Man(a1-2)Man(a1-6)[Man(a1-3)]Man(a1-6)]Man(b1-4)GlcNAc(b1-4)GlcNAc
Procedure, shortened: as §1

[35] = molecular target: Man(a1-3)[Man(a1-6)]Man
Procedure, shortened: as §1

[36] = molecular target: Neu5Ac(a2-3)Gal(b1-3)GlcNAc(b1-2)Man(a1-3)[Neu5Ac(a2-3)Gal(b1-3)GlcNAc(b1-2)Man(a1-6)]Man(b1-4)GlcNAc(b1-4)GlcNAc
Procedure, shortened: as §1

[37] = molecular target: Neu5Ac(a2-3)Gal(b1-3)GlcNAc(b1-2)[Neu5Ac(a2-3)Gal(b1-3)GlcNAc(b1-4)]Man(a1-6)[Neu5Ac(a2-3)Gal(b1-3)GlcNAc(b1-2)Man(a1-3)]Man(b1-4)GlcNAc(b1-4)GlcNAc
Procedure, shortened: as §1

[38] = molecular target: Neu5Ac(a2-3)Gal(b1-4)GlcNAc(b1-3)Gal(b1-4)GlcNAc(b1-3)Gal(b1-4)GlcNAc(b1-2)Man(a1-3)[Neu5Ac(a2-3)Gal(b1-4)GlcNAc(b1-3)Gal(b1-4)GlcNAc(b1-3)Gal(b1-4)GlcNAc(b1-2)Man(a1-6)]GalNAc
Procedure, shortened: as §1

[39] = molecular target: Neu5Ac(a2-3)Gal(b1-4)[Fuc(a1-3)]GlcNAc(b1-6)[Gal(b1-3)]GalNAc
Procedure, shortened: as §1

[40] = molecular target: Neu5Ac(a2-3)Gal(b1-4)[Fuc(a1-3)]GlcNAc6S
Procedure, shortened: as §1

[41] = molecular target: Neu5Ac(a2-8)Neu5Ac
Procedure, shortened: as §1

[42] = molecular target: Neu5Gc(a2-3)Gal(b1-4)GlcNAc
Procedure, shortened: as §1

[43] = molecular target: Neu5Gc(a2-8)Neu5Gc(a2-3)Gal(b1-4)GlcNAc
Procedure, shortened: as §1

[44] = molecular target: Neu5Gc(a2-8)Neu5Gc(a2-6)Gal(b1-4)GlcNAc
Procedure, shortened: as §1

B1: Epa15 (Candida glabrata) (protein)
chain: MGSSHHHHHHSSGLVPRGSHMASDPTTFPLGCSPEFTKTKKGLSMELYRYDYLPPGSYPCWDSAYLNPSYPRTGYKAKKLIATVDGVSGDINFKFNPKFGCKAIPDYLPSNFNYHEPITITNFTMILYGYFMPKTTAFHTFYVTADDLLFMNFGAGNAFDCCRREETADKFGNYAAYSVWGKKSLKNELTVYLHTGVYYPIRLFYNNRDYIAQLDIRFKTEHSNAIITNFTDYFYSVDDSSLGCPGLI
- glycan array binding signal (z-score) [1]: -0.446
- glycan array binding signal (z-score) [2]: -0.361
- glycan array binding signal (z-score) [3]: -0.446
- glycan array binding signal (z-score) [4]: -0.092
- glycan array binding signal (z-score) [5]: -0.127
- glycan array binding signal (z-score) [6]: -0.403
- glycan array binding signal (z-score) [7]: 1.8
- glycan array binding signal (z-score) [8]: 1.85
- glycan array binding signal (z-score) [9]: 0.625
- glycan array binding signal (z-score) [10]: 2.64
- glycan array binding signal (z-score) [11]: 0.38
- glycan array binding signal (z-score) [12]: 2.5
- glycan array binding signal (z-score) [13]: -0.269
- glycan array binding signal (z-score) [14]: -0.041
- glycan array binding signal (z-score) [15]: 2.71
- glycan array binding signal (z-score) [16]: 5.02
- glycan array binding signal (z-score) [17]: 5.53
- glycan array binding signal (z-score) [18]: -0.053
- glycan array binding signal (z-score) [19]: -0.488
- glycan array binding signal (z-score) [20]: 2.78
- glycan array binding signal (z-score) [21]: 4.58
- glycan array binding signal (z-score) [22]: 10.6
- glycan array binding signal (z-score) [23]: 0.652
- glycan array binding signal (z-score) [24]: -0.141
- glycan array binding signal (z-score) [25]: -0.464
- glycan array binding signal (z-score) [26]: -0.452
- glycan array binding signal (z-score) [27]: -0.411
- glycan array binding signal (z-score) [28]: -0.557
- glycan array binding signal (z-score) [29]: -0.444
- glycan array binding signal (z-score) [30]: 0.605
- glycan array binding signal (z-score) [31]: -0.188
- glycan array binding signal (z-score) [32]: -0.536
- glycan array binding signal (z-score) [33]: -0.317
- glycan array binding signal (z-score) [34]: -0.285
- glycan array binding signal (z-score) [35]: -0.303
- glycan array binding signal (z-score) [36]: 0.415
- glycan array binding signal (z-score) [37]: -0.226
- glycan array binding signal (z-score) [38]: 2.56
- glycan array binding signal (z-score) [39]: 1.87
- glycan array binding signal (z-score) [40]: -0.461
- glycan array binding signal (z-score) [41]: -0.571
- glycan array binding signal (z-score) [42]: -0.437
- glycan array binding signal (z-score) [43]: -0.346
- glycan array binding signal (z-score) [44]: -0.395
